Results filed as inconclusive are left out. Entries that show only a call come without a potency. Calls of active or inactive are those of the source. Unless noted, the call rests on the fitted dose curve; in most records, active means well fitted curve in the direction sought with a large enough effect in the repeat runs; inconclusive means weak or mixed curves; inactive means no such curve, though single readings can be large; an effect the other way counts as inactive or inconclusive.

Tested on in one experiment: not listed separately
Kind of experiment: qHTS assay for identifying genotoxic compounds that show differential cytotoxicity against isogenic chicken DT40 cell lines with known DNA damage response pathways - Rad54/Ku70 mutant cell line (AID 743015). Further: nearly all actives have a fitted effect of over 60% in size. Further: potency means the concentration at half of the fitted maximal effect. As to conditions: DT40 Rad54/Ku70 mutant viability, CellTiter-Glo, 40 h; series mostly up to 66.8 µM. Background: In qHTS, concentration-response curves come from the screen itself.
In the case of `COc1cc(C)c(Cc2cnc(N)nc2N)cc1OC`, the Potency was 26.6 µM (active).
For the compound `Sc1nc(S)nc(S)n1`, the Potency entry is “inactive”.
On to `C=CC(O)CCCCC` (centres undefined), for which the Potency entry is “inactive”.
`CCCCCCCCCCCCSCCOCCO`: the Potency result is “inactive”.
The same measure, in the same setting: next, `C=CC(C)(O)CC/C=C(/C)CCC=C(C)C` (centres undefined): 61.1 µM (active).
For the compound `O=P(c1ccccc1)(c1ccccc1)c1ccccc1`, the Potency is 61.1 µM (active).
In the case of `CC/C=C\CCO`, the Potency entry is “inactive”.
The same measure, in the same setting: as for `CCc1c(C)[nH]c2c1C(=O)C(CN1CCOCC1)CC2` (centres undefined), the entry is “inactive”; as for `CC(C)NC(=O)c1ccccc1N`, “inactive”; as for `CCCCCCC/C=C/C=O`, 43.3 µM (active).
`CC/C=C/CCO`: the Potency result is “inactive”.
Still for that read-out and setting: as for `O=C(Cl)c1ccc(F)c(Cl)c1`, the entry is “inactive”.
On the same count and under the same terms, next, `CCCCCCCCS`: “inactive”; `O=C(O)c1cc(C(=O)O)c(C(=O)O)cc1C(=O)O`: “inactive”.
On the same count and under the same terms, next, `CC(C)Oc1ccccc1O`: “inactive”; `[O-][n+]1ccc(Cl)cc1`: “inactive”.

Tested on in another experiment: not listed separately
In words: qHTS assay to identify small molecule antagonists of the androgen receptor (AR) signaling pathway - cell viability counter screen (AID 743033; further: nearly all actives have a fitted effect of over 45% in size). As to conditions: AR-bla HEK293 viability, CellTiter-Glo luminescence, 16 h; series mostly up to 58.5 µM.
In the case of `Sc1nc(S)nc(S)n1`, the Potency entry was “inactive”.
On to `COC(=O)/C=C/C(C)=C\C=C\C(C)=C\C=C\C=C(C)\C=C\C=C(C)\C=C\C(=O)O`, for which the Potency entry was “inactive”.
As to `OCCOc1cccc(OCCO)c1`, the Potency result was “inactive”.
`CC(C)C/C=C(\C=O)c1ccccc1`: the Potency result is “inactive”.
In the case of `COC(=O)Cc1cccc2ccccc12`, the Potency entry was “inactive”.
For `COC=O`, the activity change, negative = cytotoxicity is -27.8% [at 7.04 µM] (inactive).
Turning to `Cc1c(N=C=O)cccc1N=C=O`, the Potency entry was “inactive”.
As to `Clc1ccccc1-c1nc(-c2ccncc2)no1`, the Potency result was “inactive”.
Take `Cc1nc(C)c(C)nc1C`: the Potency entry was “inactive”.
Consider `O=C(OCCCCCOC(=O)c1ccccc1)c1ccccc1`, for which the Potency result was “inactive”.
On the same count and under the same terms, as for `O=c1c2ccccc2oc2ccccc12`, the entry is “inactive”; as for `C=CC(C)(O)CC/C=C(/C)CCC=C(C)C` (centres undefined), “inactive”.
On the same count and under the same terms, as for `O=P(c1ccccc1)(c1ccccc1)c1ccccc1`, the entry is “inactive”; as for `CC/C=C\CCO`, “inactive”; as for `CCOC(=O)CC(O)(CC(=O)OCC)C(=O)OCC`, “inactive”.
Same read-out and setting: as for `C=C(C)C(=O)OCCCCCCCCCCOC(=O)C(=C)C`, the entry is “inactive”; as for `CCCc1ccc(OC)cc1`, “inactive”; as for `CC(Cc1ccccc1)(NC(=O)CN)c1ccccc1` (centres undefined), “inactive”.
With `CC(C)NC(=O)c1ccccc1N`, the Potency entry was “inactive”.
The same measure, in the same setting: as for `CCCCCCC/C=C/C=O`, the entry is “inactive”; as for `O=c1[nH]nc(-c2ccc([N+](=O)[O-])o2)o1`, “inactive”; as for `O=C(O)c1ccccc1-n1cc(C(=O)O)c(=O)c2cc(Nc3c(F)cc(F)cc3Cl)c(Cl)cc21`, “inactive”.
Take `O=C1c2ccccc2C(=O)C1c1ccc2cc(S(=O)(=O)O)cc(S(=O)(=O)O)c2n1`: the Potency result was “inactive”.
In the case of `O=C(Cl)c1ccc(F)c(Cl)c1`, the Potency result is “inactive”.
The same measure, in the same setting: as for `CCCCCCCCS`, the entry is “inactive”.
On the same count and under the same terms, as for `CCCCOC(=O)CC#N`, the entry is “inactive”.
In the case of `CCc1ccc2c(c1)C(=O)c1ccccc1C2=O`, the Potency result is “inactive”.
On the same count and under the same terms, as for `[O-][n+]1ccc(Cl)cc1`, the entry is “inactive”.

The target of a further experiment is Androgen receptor (Homo sapiens) (UniProt P10275). In words: qHTS assay to identify small molecule antagonists of the androgen receptor (AR) signaling pathway (AID 743035; active means well fitted inhibition curve with a large enough effect in the signal ratio in the repeat runs, not every such curve was filed as active; the % refers to the signal ratio). The conditions noted are these: HEK293 AR-UAS-bla, R1881-stimulated, beta-lactamase FRET, 16 h; series mostly up to 58.5 µM. An outline of the steps: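 Steps: seed AR-UAS-bla GripTite HEK293 cells, incubate 4 h at 37C; pin in test compound, then add agonist R1881; incubate 16 h at 37C; add LiveBLAzer B/G FRET substrate, 2 h at room temperature; read fluorescence.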
Sequence of Androgen receptor (Homo sapiens) (P10275 whole entry, looked up): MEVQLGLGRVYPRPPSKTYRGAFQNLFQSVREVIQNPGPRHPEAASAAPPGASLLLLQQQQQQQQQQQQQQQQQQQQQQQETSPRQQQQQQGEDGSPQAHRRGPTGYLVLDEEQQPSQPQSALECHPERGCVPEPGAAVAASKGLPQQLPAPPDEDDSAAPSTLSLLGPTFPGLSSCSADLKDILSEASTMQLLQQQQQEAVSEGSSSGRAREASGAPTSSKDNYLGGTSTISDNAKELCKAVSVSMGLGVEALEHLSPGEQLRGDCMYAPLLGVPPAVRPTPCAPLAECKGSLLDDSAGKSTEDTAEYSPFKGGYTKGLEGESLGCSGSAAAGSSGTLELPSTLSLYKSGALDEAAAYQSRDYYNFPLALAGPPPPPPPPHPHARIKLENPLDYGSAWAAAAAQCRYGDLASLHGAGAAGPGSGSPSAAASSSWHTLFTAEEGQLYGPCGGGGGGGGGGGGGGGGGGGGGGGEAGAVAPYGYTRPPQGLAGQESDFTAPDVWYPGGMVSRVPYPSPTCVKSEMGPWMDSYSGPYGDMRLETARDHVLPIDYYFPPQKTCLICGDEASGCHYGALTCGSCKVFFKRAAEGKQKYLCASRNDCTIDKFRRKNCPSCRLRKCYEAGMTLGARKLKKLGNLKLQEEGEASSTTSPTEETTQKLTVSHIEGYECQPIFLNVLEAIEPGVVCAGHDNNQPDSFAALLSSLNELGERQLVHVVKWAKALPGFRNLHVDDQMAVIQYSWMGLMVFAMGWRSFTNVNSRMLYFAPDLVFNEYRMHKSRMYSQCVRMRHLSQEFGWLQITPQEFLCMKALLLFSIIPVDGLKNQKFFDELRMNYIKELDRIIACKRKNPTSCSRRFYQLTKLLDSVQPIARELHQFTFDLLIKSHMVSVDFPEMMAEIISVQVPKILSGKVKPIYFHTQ
In the case of `COC(=O)/C=C/C(C)=C\C=C\C(C)=C\C=C\C=C(C)\C=C\C=C(C)\C=C\C(=O)O`, the Potency entry was “inactive”.
Still for that read-out and setting: as for `Cc1c(N=C=O)cccc1N=C=O`, the entry is “inactive”; as for `Cc1nc(C)c(C)nc1C`, “inactive”; as for `CCCc1ccc(OC)cc1`, “inactive”.
For the compound `O=C(O)c1cc(C(=O)O)c(C(=O)O)cc1C(=O)O`, the Potency entry is “inactive”.

The target is the same in a further experiment. Kind of experiment: qHTS assay to identify small molecule agonists of the androgen receptor (AR) signaling pathway (AID 743036; active means well fitted activation curve with a large enough effect in the signal ratio in the repeat runs, with a control signal flat, not every such curve was filed as active; the % refers to the signal ratio). The conditions noted are these: HEK293 AR-UAS-bla GripTite, beta-lactamase FRET ratio, 16 h; series mostly up to 62.4 µM. An outline of the steps:
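Quantitative HTS of the Tox21 10K library in HEK293 cells bearing a stably integrated UAS-controlled beta-lactamase reporter. Compound exposure lasted 16 h at 37C. Reporter activity was detected by FRET substrate fluorescence after 2 h at room temperature.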
Turning to `COC(=O)/C=C/C(C)=C\C=C\C(C)=C\C=C\C=C(C)\C=C\C=C(C)\C=C\C(=O)O`, the outcome was inactive.
Still for that read-out and setting: as for `COC(=O)Cc1cccc2ccccc12`, the entry is “inactive”; as for `Cc1c(N=C=O)cccc1N=C=O`, “inactive”.
Still for that read-out and setting: next, `Cc1nc(C)c(C)nc1C`: “inactive”.
Take `O=C(O)c1cc(C(=O)O)c(C(=O)O)cc1C(=O)O`: the result was inactive.

A further experiment has the same target. In words: qHTS assay to identify small molecule agonists of the androgen receptor (AR) signaling pathway using the MDA cell line (AID 743040; further: nearly all actives have a fitted effect of over 20% in size). The conditions noted are these: MDA-kb2 AR-luc cells, MMTV luciferase, 16 h, active compounds read high; series mostly up to 70.3 µM. In a few lines: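 Luciferase read-out, ONE-Glo, 30 min RT. Cells: MDA-kb2 AR-luc, MMTV promoter with AR and GR response elements. Compound exposure 16 h, 37C, 0% CO2, after 5 h pre-incubation. qHTS agonist mode.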
For `COC(=O)/C=C/C(C)=C\C=C\C(C)=C\C=C\C=C(C)\C=C\C=C(C)\C=C\C(=O)O`, the compound was classed as inactive.
Still for that read-out and setting: next, `COC(=O)Cc1cccc2ccccc12`: “inactive”; `Cc1c(N=C=O)cccc1N=C=O`: “inactive”; `Cc1nc(C)c(C)nc1C`: “inactive”.
Still for that read-out and setting: next, `CCCc1ccc(OC)cc1`: “inactive”; `O=C(O)c1cc(C(=O)O)c(C(=O)O)cc1C(=O)O`: “inactive”.

Tested on in the next experiment: not listed separately
Kind of experiment: qHTS assay to identify small molecule antagonists of the androgen receptor (AR) signaling pathway using the MDA cell line - cell viability counter screen (AID 743041; further: nearly all actives have a fitted effect of over 45% in size; further: potency means the concentration at half of the fitted maximal effect). The conditions noted are these: MDA-kb2 viability, CellTiter-Fluor, 16 h, cells co-treated with R1881 androgen agonist; series mostly up to 70.3 µM. In a few lines:
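Cytotoxicity counter screen: MDA-kb2 AR-luc cells, compound + R1881, 16 h, 37C, 0% CO2; CellTiter-Fluor added at 15.5 h, fluorescence read after 30 min.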
As for `COc1cc(C)c(Cc2cnc(N)nc2N)cc1OC`, the Potency entry is “inactive”.
For `Sc1nc(S)nc(S)n1`, the Potency result is “inactive”.
Consider `C=CC(O)CCCCC` (centres undefined), for which the Potency result was “inactive”.
`COC(=O)/C=C/C(C)=C\C=C\C(C)=C\C=C\C=C(C)\C=C\C=C(C)\C=C\C(=O)O`: the Potency result was “inactive”.
The same measure, in the same setting: next, `OCCOc1cccc(OCCO)c1`: “inactive”.
On the same count and under the same terms, as for `CC(C)C/C=C(\C=O)c1ccccc1`, the entry is “inactive”.
The same measure, in the same setting: next, `COC(=O)Cc1cccc2ccccc12`: “inactive”.
Consider `COC=O`, for which the viability change, negative = cytotoxic is 12.8% [at 8.47 µM] (inactive).
As to `Cc1c(N=C=O)cccc1N=C=O`, the Potency result is “inactive”.
On the same count and under the same terms, next, `CCCCCCCCCCCCSCCOCCO`: “inactive”; `Clc1ccccc1-c1nc(-c2ccncc2)no1`: “inactive”.
As to `Cc1nc(C)c(C)nc1C`, the Potency entry was “inactive”.
On the same count and under the same terms, as for `O=C(OCCCCCOC(=O)c1ccccc1)c1ccccc1`, the entry is “inactive”.
The same measure, in the same setting: as for `O=c1c2ccccc2oc2ccccc12`, the entry is “inactive”.
Turning to `CCCCCCCCCCCCCCCCCCCl`, the viability change, negative = cytotoxic was -1.19% [at 8.47 µM] (inactive).
`C=CC(C)(O)CC/C=C(/C)CCC=C(C)C` (centres undefined): the Potency result was “inactive”.
Still for that read-out and setting: next, `O=P(c1ccccc1)(c1ccccc1)c1ccccc1`: “inactive”; `CC/C=C\CCO`: “inactive”; `CCc1c(C)[nH]c2c1C(=O)C(CN1CCOCC1)CC2` (centres undefined): “inactive”.
On to `CCOC(=O)CC(O)(CC(=O)OCC)C(=O)OCC`, for which the Potency entry is “inactive”.
Still for that read-out and setting: next, `C=C(C)C(=O)OCCCCCCCCCCOC(=O)C(=C)C`: “inactive”.
Regarding `CCCc1ccc(OC)cc1`, the Potency entry was “inactive”.
Still for that read-out and setting: next, `CC(Cc1ccccc1)(NC(=O)CN)c1ccccc1` (centres undefined): “inactive”.
On the same count and under the same terms, as for `CC(C)NC(=O)c1ccccc1N`, the entry is “inactive”; as for `CCCCCCC/C=C/C=O`, “inactive”; as for `CC/C=C/CCO`, “inactive”.
For the compound `O=C(O)c1ccccc1-n1cc(C(=O)O)c(=O)c2cc(Nc3c(F)cc(F)cc3Cl)c(Cl)cc21`, the Potency entry was “inactive”.
Still for that read-out and setting: as for `O=C1c2ccccc2C(=O)C1c1ccc2cc(S(=O)(=O)O)cc(S(=O)(=O)O)c2n1`, the figure is 52.5 µM (active); as for `O=C(Cl)c1ccc(F)c(Cl)c1`, “inactive”.
On the same count and under the same terms, next, `CCCCCCCCS`: “inactive”; `O=C(O)c1cc(C(=O)O)c(C(=O)O)cc1C(=O)O`: “inactive”; `C[C@@H](O)[C@H]1C(=O)N2C(C(=O)O)=C(S[C@@H]3CN[C@H](CNS(N)(=O)=O)C3)[C@H](C)[C@H]12`: “inactive”.
Same read-out and setting: as for `CCCCOC(=O)CC#N`, the entry is “inactive”.
As for `[O-][n+]1ccc(Cl)cc1`, the Potency result is “inactive”.

(Values after PubChem BioAssay (Tox21).)
